Inconclusive results are not listed. Where a call stands in place of a potency, no number is given. A number with no mark means an inactive call. Calls of active or inactive are those of the source. Calls come from the whole dose curve; as a rule, active = well fitted curve in the direction sought with a large enough effect; inconclusive = small, poorly fitted or top-dose-only effect, or another doubt; inactive = no such curve, though single readings can be large; an effect the other way counts as inactive or inconclusive.
Legend:
[1] = Panc-1005 Cancer Cell Toxicity qHTS against the NCATS CANVASS Library (AID 1347349); note: series mostly up to about 38 µM; nearly all actives have a fitted effect of over 60% in size
Method in brief: (§1)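 1000 cells/well seeded and rested 4 h at 37 °C before pin transfer of compounds in an 11-pnt series. Exposure 72 h at 37 °C/5% CO2; viability by CellTiter-Glo luminescence after 15 min at room temperature.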

[2] = SW1088 Cancer Cell Toxicity qHTS against the NCATS CANVASS Library (AID 1347350); note: nearly all actives have a fitted effect of over 75% in size
Method in brief: as §1

[3] = COV-362 Cancer Cell Toxicity qHTS against the NCATS CANVASS Library (AID 1347352); note: series mostly up to about 38 µM
Method in brief: (§2)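 Cells at 1000/well were given compound 4 h after plating in an 11-point series. Viability was read by CellTiter-Glo luminescence after 72 h at 37 degrees C.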

[4] = A2780 Cisplatin Sensitive Ovarian Cancer Cell Toxicity qHTS against the NCATS CANVASS Library (AID 1347353); note: nearly all actives have a fitted effect of over 60% in size; note: potency is the fitted concentration of half-maximal effect
Method in brief: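 A2780 cells, 750/well, settled 4 h at 37 °C, then treated with an 11-point compound series for 72 h. Viability was read as ATPLite luminescence after 10 min at room temperature, with bortezomib as control.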

[5] = UWB1.289-WTBRCA1 Cancer Cell Toxicity qHTS against the NCATS CANVASS Library (AID 1347354)
Method in brief: as §2

[6] = KB-8-5-11 Cancer Cell Toxicity qHTS against the NCATS CANVASS Library (AID 1347364); note: series mostly up to about 46 µM; nearly all actives have a fitted effect of over 75% in size
Method in brief: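 KB-8-5-11 cells, 500/well in DMEM + 10% FBS, given compounds in an 11-point series. Incubated 72 h at 37 °C. Viability by CellTiter-Glo luminescence. Confirmation also run with 1 uM tariquidar.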

[7] = qHTS for ATAD5 Antagonist screened against the NCATS CANVASS Library (AID 1347370);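 note: HEK293T cells carrying an ATAD5 luciferase reporter co-treated with 10 µM 5-fluorouridine; series mostly up to about 46 µM; nearly all actives have a fitted effect of over 65% in size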
Method in brief: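 HEK293T cells with stably integrated ATAD5-luciferase reporter, 2000/well, 5 h attachment; compounds plus 10 µM 5-fluorouridine, 16 h at 37 °C. Luciferase luminescence read, with CellTiter-Fluor viability read first.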

[8] = qHTS for Hypoxia signaling pathway (HIF-1) antagonists against the NCATS CANVASS Library (AID 1347374); note: nearly all actives have a fitted effect of over 60% in size; note: potency is the fitted concentration of half-maximal effect
Method in brief: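 HRE-bla ME-180 cells in medium with 0.5% dialyzed FBS received compounds (11-point series) plus CoCl2 (60 uM addition stock) for 17 hrs at 37C. Beta-lactamase activity read with CCF4 (405 nm ex, 460/530 nm em); CellTiter-Glo viability measured in same wells.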

[9] = DH5-alpha competent E. coli microbial cell viability qHTS against the NCATS CANVASS Library (AID 1347377); conditions: outcome: dose series up to 46.1 µM unless noted
Method in brief: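 DH5-alpha E. coli suspension was exposed to an 11-point compound series overnight at 37 °C. Viable cells quantified by ATP luminescence (BacTiter-Glo) after 20 min at room temperature.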

[10] = qHTS for Inflammasome Signaling Inhibitors: IL-1-beta AlphaLISA screen against the NCATS CANVASS Library (AID 1347379);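 note: human THP-1 cells primed with LPS then triggered with ATP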
Method in brief: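 THP-1 cells pretreated 1 hr with compound (up to 57.5 uM final), then stimulated with LPS (250 ng/mL final) and ATP (1.25 mM final). Secreted IL-1B measured by AlphaLISA after 16 hr; glyburide as positive control.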

[11] = qHTS for Activators of p53 Stress Response Pathway screened against the NCATS CANVASS Library (AID 1347388)
Method in brief: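 p53RE-bla HCT-116 cells (4000/well) were pre-incubated for 5 h, then treated with compound (11 points) for 16 h at 37C. After 2 h with CCF4, the 460/530 nm ratio gave reporter activation; CellTiter-Glo measured viability.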

[12] = qHTS assay for small molecule disruptors of mitochondrial membrane potential screened against the NCATS CANVASS Library (AID 1347389); note: nearly all actives have a fitted effect of over 60% in size; note: potency is the fitted concentration of half-maximal effect
Method in brief: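 HepG2 cells (2,000/well) plated overnight, then exposed to compounds in 11-point qHTS series for 1 h at 37C before 30 min Mito-MPS dye; depolarization read as fall in red aggregate (590 nm) to green monomer (535 nm) fluorescence.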

[13] = qHTS for inhibitors of ER calcium dysfunction: SERCaMP assay screened against the NCATS CANVASS Library (AID 1347393); note: nearly all actives have a fitted effect of over 40% in size; note: potency is the fitted concentration of half-maximal effect
Method in brief: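 SH-SY5Y GLuc-SERCaMP, 1000 cells/well, 4 h attach; cpd 16 h, 37C/5% CO2; thapsigargin (added as 6x 600 nM) 4 h; coelenterazine; luminescence. Reduced reporter release = ER Ca stabilization.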

[14] = Vero-766 cells viability qHTS against the NCATS CANVASS Library: Counterscreen for Zika virus inhibition assay (AID 1347394)
Method in brief: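 This cytotoxicity counterscreen uses African green monkey Vero 766 cells in the absence of Zika virus. Compounds are incubated with cells for 72 h, and ATP-based luminescence reports viability.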

[15] = HEK-293 Cancer Cell Toxicity qHTS against the NCATS CANVASS Library (AID 1347355); note: series mostly up to about 46 µM; nearly all actives have a fitted effect of over 65% in size
Method in brief: as §2

[16] = Secretion counterscreen for inhibitors of the SERCaMP assay screened against the NCATS CANVASS Library (AID 1347390);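 note: light from luciferase secreted into medium read as a measure of general secretion; series mostly up to about 77 µM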
Method in brief: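 Counterscreen identifying compounds that disrupt secretion, using SH-SY5Y cells with a constitutively secreted Gaussia luciferase reporter. A 20 h compound exposure (top 77 uM) precedes luminescent detection with coelenterazine.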

[17] = qHTS for activators of Nrf2/ARE signaling pathway screened against the NCATS CANVASS Library (AID 1347391); note: nearly all actives have a fitted effect of over 60% in size; note: potency is the fitted concentration of half-maximal effect
Method in brief: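 ARE-bla HepG2 beta-lactamase reporter cells exposed to compounds for 16 h at 37C; CCF4 substrate 2 h, fluorescence at ex 405 nm, em 460/530 nm. Viability by CellTiter-Glo luminescence.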

[18] = test system: NAD(P)H diaphorase (Clostridium kluyveri); experiment: Diaphorse counterscreen qHTS: Assay Interference Panel against the NCATS CANVASS Library (AID 1347362)
Method in brief: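 Clostridium kluyveri diaphorase in PBS + 0.01% Tween-20 preincubated 15 min with compounds. Resazurin and NADH then added for 5 min at room temperature in the dark; resorufin fluorescence read (ex 525, em 598).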

[19] = SDT Cancer Cell Toxicity qHTS against the NCATS CANVASS Library (AID 1347365)
Method in brief: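 SDT dog glioma cells (500/well) exposed to an 11-point compound series for 72 hr at 37C, 5% CO2. Cytotoxicity read as ATP content by CellTiterGlo luminescence; bortezomib titration as control.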

[20] = G06 Cancer Cell Toxicity qHTS against the NCATS CANVASS Library (AID 1347368)
Method in brief: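 G06 dog glioma cells, 500 per well, exposed 72 hr at 37C, 5% CO2 to compounds in an 11-point series. Cytotoxicity read as ATP content by CellTiterGlo luminescence.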

Structure (SMILES)	Potency [1]	Potency [2]	Potency [3]	Potency [4]	Potency [5]	Potency [6]	Potency [7]	Potency [8]	outcome [9]	Potency [10]	Potency [11]	Potency [12]	Potency [13]	Potency [14]	Potency [15]	Potency [16]	Potency [17]	Potency [18]	Potency [19]	Potency [20]
O=C1CC(c2cc(O)cc(O)c2)Oc2cc(O)ccc21 (stereo not drawn)	inactive	inactive	inactive	3.72 µM (active)	inactive	inactive	inactive	inactive	inactive	inactive	inactive	7.41 µM (active)	8.6 µM (active)	inactive	–	–	–	–	–	–
O=c1cc(-c2ccc(O)c(O[C@@H]3O[C@H](CO)[C@@H](O)[C@H](O)[C@H]3O)c2)oc2cc(O[C@@H]3O[C@H](CO)[C@@H](O)[C@H](O)[C@H]3O)cc(O)c12	inactive	inactive	inactive	–	inactive	inactive	inactive	inactive	inactive	inactive	inactive	inactive	inactive	inactive	inactive	inactive	inactive	–	–	–
O=Cc1ccc2n1C[C@@]1(C[C@H](O)[C@H](O)CO1)OC2	–	inactive	–	inactive	–	inactive	inactive	inactive	inactive	inactive	inactive	inactive	–	inactive	inactive	inactive	inactive	inactive	inactive	inactive
COc1c(O)cc2oc(-c3ccccc3)cc(=O)c2c1O	inactive	inactive	inactive	20.9 µM (active)	inactive	–	inactive	9.41 µM (active)	inactive	inactive	inactive	–	34.3 µM (active)	–	inactive	inactive	13.2 µM (active)	inactive	inactive	inactive

From PubChem BioAssay (NCATS)
